Measurements as given in publication PMC4552634, “A New Set of Chemical Starting Points with Plasmodium falciparum Transmission-Blocking Potential for Antimalarial Drug Discovery” (PLoS ONE, 2015).
Like-named read-outs stand apart in the source and are kept apart here. Out of some 13,000 compounds screened, about 3,200 (25%) showed an effect of 50% or more. Some of the results follow.

Tested on: P. falciparum stage V gametocytes
Design: BacTiter-Glo ATP luminescence viability of purified stage V gametocytes in 384-well plates, per cent inhibition versus DMSO
Settings: 48 h, 5 µM, inhibitor

Row | SMILES | % Inhibition [%] | % Inhibition (% Inhibition) [%]
1 | CCN(CC)CCNc1nc(C=Cc2ccc(Cl)cc2)nc2cc3ccccc3cc12 [TCMDC-125777] | 86.86 | 
2 | Cc1c(Cl)cccc1NC(=S)NN=Cc1ccccn1 [TCMDC-125487] | 106.6 | 
3 | Cc1ccc(O)cc1Nc1ccnc2cc(-c3ccccc3)ccc12 [TCMDC-138295] | -25.3 | 
4 | CCNCCCC(C)Nc1ccnc2cc(Cl)ccc12 (centres unmarked) [TCMDC-125876] | 27.58 | 
5 | COc1ccccc1CCC(C)(C)NC(=O)CC(CCc1ccccc1)Nc1ccc(C#N)c2ccccc12 (stereo not drawn) [TCMDC-132307] | 13.06 | 
6 | O=C(Nc1cccc(F)c1)N1CCC(CN2CCOC(c3ccccc3)(c3ccccc3)C2)CC1 [TCMDC-136345] | 66.91 | 
7 | Cc1cc(O)cc2c(C3CCN(CC4CCN(C(=O)/C=C/c5ccc(Cl)c(Cl)c5)CC4)CC3)c[nH]c12 [TCMDC-140065] | -70.17 | 
8 | Cc1cccc2[nH]c(-c3ccc(-c4cccc(CNCCCNS(C)(=O)=O)c4)cc3)nc12 [TCMDC-133082] | -3.877 | 
9 | O=S(=O)(c1cccc(Cl)c1F)N(CCC(O)(C(F)(F)F)C(F)(F)F)Cc1cccc(O)c1 [TCMDC-133479] | 57.98 | 
10 | O=C(O)c1cccc2c(-c3ccncc3)cccc12 [TCMDC-139219] | 9.999 | 
11 | O=C(Nc1nc2cc(S(=O)(=O)NCCc3ccc(F)cc3)ccc2n1CCCn1ccnc1)c1ccc(Cl)cc1 [TCMDC-141626] | 16.98 | 
12 | COc1ccc(CN(C)CCCc2ccc(NC(=O)Cc3ccc4nc(-c5ccccc5)ccc4c3)cc2)cc1OC [TCMDC-131845] | 17.3 | 
13 | CC(=NNC(=S)NC(C)(C)C)c1ccccn1 [TCMDC-137783] | 15.81 | 
14 | CC(CCON1C(N)=NC(N)=NC1(C)C)c1ccc(Cl)cc1 (stereo not drawn) [TCMDC-131721] | 15.12 | 
15 | Cc1cccc2nc(-c3ccc(-c4cccc(CN5CCC(C(N)=O)CC5)c4)s3)[nH]c12.O=C(O)C(F)(F)F [TCMDC-132690] | -2.69 | 
16 | Cc1cc(C2CCN(CCCCNC(=O)c3ccc(-c4ccc(C#N)cc4)cc3)CC2)c(C)cc1O [TCMDC-138817] | -58.22 | 
17 | C[C@H](NC(=O)C1CCCC1)C(=O)Nc1ccc(-c2ccc(-c3nc4ccc(C(F)(F)F)cc4[nH]3)cc2)cc1 [TCMDC-137052] | -25.16 | 
18 | CC(C)C(NC(=O)c1c(F)cccc1F)C(=O)Nc1ccc(Cc2nc3ccccc3s2)cc1 (centres unmarked) [TCMDC-125462] | -3.098 | 
19 | O=C(Nc1ccc(OC2CCN(Cc3ccccc3)CC2)c(Cl)c1)c1cccs1 [TCMDC-133990] | 24.3 | 
20 | Nc1nc(-c2ccc3c(Nc4ccc(F)c(Cl)c4)ccnc3c2)cs1 [TCMDC-138353] | 24.85 | 
21 | COc1ccc(CC2(c3ccc(F)cc3)N=C(N)N(CCCc3ccccc3)C2=O)cc1 (centres unmarked) [TCMDC-136462] | -20.11 | 
22 | c1cncc(-c2cccc(CNc3nccc(Nc4ccc(OCCN5CCOCC5)cc4)n3)c2)c1 [TCMDC-134667] | 2.743 | 
23 | CCCCc1cc(NCc2ccncc2)nc(Nc2ccc(OC)cc2)n1 [TCMDC-134010] | -13.59 | 

Row | SMILES | % Inhibition [%] | % Inhibition (% Inhibition) [%]
24 | COc1ccc(-c2cc3ncn(CC(=O)N4CCN(c5cccc(OC)c5)CC4)c(=O)c3s2)cc1 [TCMDC-125255] | 66.27 | 
25 | COc1ccc(CCNCc2ccc3c(C)cc(N)nc3c2)cc1 [TCMDC-138096] | 41.14 | 
26 | CCCCC(CC)NC(=O)[C@H]1CNCCN1C(=O)CCCc1ccccc1 (some centres unmarked) [TCMDC-141269] | -15.01 | 
27 | OCC1CCN(Cc2ccc(-c3ccc(-c4nc5ccccc5[nH]4)cc3)cc2)CC1 [TCMDC-133927] | -51.35 | 
28 | CN1CCC(NCc2ccc(-c3ccc(S(=O)(=O)NCc4ccccc4)c(F)c3)cc2)CC1 [TCMDC-132235] | 73.08 | 
29 | CC(=O)N[C@H](C(=O)Nc1ccc(-c2ccc(-c3nc4ccc(C(F)(F)F)cc4[nH]3)cc2)cc1)C(C)C [TCMDC-136854] | -3.438 | 
30 | C=CCOc1ccc(-c2c(C)[nH]c(C)c(Br)c2=O)cc1 [TCMDC-135042] | 74.1 | 
31 | Oc1ccc(CCNCCCCCCNCCc2ccc(Cl)cc2)c(Cl)c1O [TCMDC-131266] | 111.4 | 
32 | CN(C)Cc1ccc2cc(NC(=O)c3ccc(-c4ccc(Cl)cc4)cc3)ccc2n1 [TCMDC-134644] | 5.45 | 
33 | CCOC(=O)C1CCN(CCCNC(=O)/C(=C/C=C/c2cc3cc(Cl)c(Cl)cc3[nH]2)OC)CC1 [TCMDC-139356] | -1.751 | 
34 | Cc1ccc(NC(=O)c2ccc(CN3CCCN(Cc4cccc(O)c4)CC3)cc2)cc1C [TCMDC-136427] | 11.16 | 
35 | CCOc1ccccc1NC(=O)Nc1ccc2c(c1)CCN(C1CCC1)CC2 [TCMDC-135951] | 31.77 | 
36 | CCOC(=O)c1c(NC(NC(=O)c2ccc(C(C)(C)C)cc2)C(Cl)(Cl)Cl)sc2c1CCCC2 (stereo not drawn) [TCMDC-125722] | 17.61 | 
37 | CCCc1cn2c3c(cc(C(=O)N[C@@H](Cc4ccccc4)[C@H](O)CNC4CCOCC4)cc13)N(CC)S(=O)(=O)CC2 [TCMDC-135774] | 46.67 | 
38 | Nc1nc(N)c2c(Cl)c(CNc3cccc(C(=O)O)c3)ccc2n1 [TCMDC-138268] | -3.552 | 
39 | O=C(Nc1ccc(Cl)cc1)Nc1ccc(-c2ccc(-c3nc4ccccc4[nH]3)cc2)cc1 [TCMDC-133181] | -19.19 | 
40 | COc1cc(OC)nc(-c2cccc(NC(=O)c3ccc4c(=O)n(CCN5CCCCC5)cnc4c3)c2)n1 [TCMDC-132360] | -43.17 | 
41 | CN1CCN(CC2(Nc3nccc(NCc4ccc(Cl)cc4Cl)n3)CCCCC2)CC1 [TCMDC-135114] | 73.23 | 
42 | O=[N+]([O-])c1cccc(CNC2CCN(Cc3ccc(C(F)(F)F)cc3)CC2)c1 [TCMDC-141204] | -3.032 | 
43 | CN1c2ccc([N+](=O)[O-])cc2C(C)(C)C12C=Cc1cc(Br)cc([N+](=O)[O-])c1O2 (stereo not drawn) [TCMDC-124178] | 98.03 | 
44 | N=c1n(Cc2ccccc2)c2ccccc2n1CC(O)c1ccc(Cl)c(Cl)c1 (stereo not drawn) [TCMDC-124061] | 50.12 | 
45 | Cc1cc(N2CCOCC2)nc(Nc2ccc(NC(=O)c3cccc4ccccc34)cc2)n1 [TCMDC-124962] | 3.103 | 
46 | CCC(C)CN1CCN(c2ccc(NC(=O)c3cccs3)cc2)CC1C (centres unmarked) [TCMDC-134997] | 0.3581 | 

Row | SMILES | % Inhibition [%] | % Inhibition (% Inhibition) [%]
47 | COc1cc(C(=O)NC2CC(C)(C)NC(C)(C)C2)ccc1-c1cc2cc(Cl)c(Cl)cc2[nH]1 [TCMDC-139693] | -5.047 | 
48 | Cc1c(Cl)cccc1S(=O)(=O)N1CCCCC(c2ccc(C(F)(F)F)cc2)=N1 [TCMDC-134534] | -14.43 | 
49 | CCc1ccc(O)c(-c2cc(C(=O)Nc3cccnc3)[nH]n2)c1 [TCMDC-125321] | -26.21 | 
50 | COc1ccc2nccc([C@@H](O)CN3CCC(NC(=O)c4ccc(Cl)c(OC)c4)CC3)c2c1 [TCMDC-141113] | -17.86 | 
51 | COc1ccc2nc(C)cc(NCc3cccc4ccccc34)c2c1.Cl [TCMDC-138974] | -17.8 | 
52 | O=c1ccc2ccc(F)cc2n1CCN1CCC(NCc2ccc(-c3ccccn3)s2)CC1 [TCMDC-135133] | 2.874 | 
53 | Cc1nc(-c2nc(NCCc3cnccn3)ncc2-c2ccsc2)sc1C [TCMDC-125363] | 69.56 | 
54 | Cc1cc(Nc2ccc(C)c(Cl)c2)n2nc(C(F)(F)F)nc2n1 [TCMDC-124919] | -6.645 | 
55 | O=C(Nc1ccc(OC2CCN(Cc3ccc(F)cc3)C2)c(Cl)c1)c1cccs1 (centres unmarked) [TCMDC-133757] | 50.68 | 
56 | Cc1cc(F)ccc1-c1nc(NCC(O)CNCCc2ccccc2)nc2c1ccc(=O)n2-c1c(F)cccc1F (centres unmarked) [TCMDC-141784] | 98.89 | 
57 | CCN(CC)CCCN(C(=O)Nc1ccc(C#N)cc1)c1nc(-c2ccc(F)cc2)cs1 [TCMDC-136664] | -0.5138 | 
58 | O=C1C2C(c3ccc(Cl)c(Cl)c3)N3CC(OCc4ccccc4)CC3(C(=O)O)C2C(=O)N1c1ccc(Br)cc1 (centres unmarked) [TCMDC-139263] | 16.51 | 
59 | Cc1cccc(CNc2nc(C)cc(N[C@@H](Cc3ccccc3)C(=O)NC3CCCC3)n2)c1 [TCMDC-134886] | 14.7 | 
60 | N#Cc1cc(C(=O)Nc2ccccc2)c(N)nc1SCC(=O)Nc1ccc(Br)cc1 [TCMDC-124873] | -53.64 | 
61 | COc1ccc2ncn(-c3ccc(C(N)=O)c(OCc4ccccc4C(F)(F)F)c3)c2c1 [TCMDC-134428] | 48.51 | 
62 | CC(C)C[C@H](NC(=O)c1ccc(OCCN2CCOCC2)cc1)C(=O)N[C@H](/C=N/NC(=O)OC(C)(C)C)CCc1ccccc1 [TCMDC-136028] | -97.84 | 
63 | O=C(Nc1ccc(C(=O)Nc2cccc(C3=NCCN3)c2)cc1)Nc1ccc(C2=NCCN2)cc1 [TCMDC-137196] | -21.25 | 
64 | Cc1ccc(Nc2nnc(SCC(=O)Nc3ccc(CN4CCCC4)cc3)s2)cc1 [TCMDC-125043] | 65.4 | 
65 | FC(F)(F)c1ccc2nc(-c3ccc(-c4cccc(CN5CCN(CCN6CCOCC6)CC5)c4)cc3)[nH]c2c1 [TCMDC-133943] | -11.41 | 
66 | Cc1cccc(NC(=O)c2ccc(C(=O)NC3CCN(CC4CCCCC4)CC3)cc2)c1 [TCMDC-136748] | -45.39 | 
67 | O=C(NCCCCCN1CCC(c2c[nH]c3ccccc23)CC1)c1ccc(-c2cccnc2)cc1 [TCMDC-139183] | 113.1 | 
68 | CCC1CN2CCc3c([nH]c4ccccc34)[C@@H]2C[C@@H]1CC1NCCc2cc(OC)c(OC)cc21 (some centres unmarked) [TCMDC-142008] |  | -47.66
